High-throughput results as filed in PubChem.
A selection: hits, their analogues and other compounds. The true share with any hit is near 19%.
Shiga inhibitor: inhibitors of Shiga toxin in Vero cells; Vero cells, Shiga toxin protein synthesis inhibition reporter; 290,000 tested, 9.2% active; inhibition, % at 38.7 µM; in the data active = inhibition mostly above about 28%, no sharp cut-off; inactive = mostly below about 43%; note: 0% is about no effect
CHX counter: counter-screen hit for Shiga toxin inhibitors, cycloheximide | AID 2314 | cell reporter, cycloheximide protein synthesis inhibition counterscreen | max response, % | 300,000 tested, 12% active; in the data active = max response mostly above about 13%, no sharp cut-off; inactive = mostly below about 14%; note: read at 38.3 µM for the half of the compounds with a filed dose; 0% is about no effect
SARS PLpro yeast: SARS-CoV PLP inhibition in yeast | S. cerevisiae expressing SARS-CoV PLpro, growth rescue | Potency, µM (highest dose often 32.9 µM), inactives show top-dose activity, positive = growth rescue, actives largely listed as activators | 330,000 tested, 0.19% active; calls by dose curve; note: potency is the fitted concentration of half-maximal effect; 0% is about no effect; nearly all actives have a fitted effect of over 55% in size
Pf growth 96h: P. falciparum growth inhibition at 96 hours; P. falciparum luciferase reporter growth, 96 h; Potency, µM (doses to about 28.7 µM), without a hit: at the top dose activity change, negative = inhibition, usual class: inhibitors; 320,000 tested, 6.9% active; AID 504834; note: potency is the fitted concentration of half-maximal effect; % is set by controls: 0 for no effect and ±100 for the full control effect
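P. falciparum expressing integrated firefly luciferase grown in erythrocytes (2% hematocrit, 0.05% parasitemia final) with compounds for 96 hours at 37 C, 5% CO2. Growth inhibition read as loss of luminescence after adding luciferase detection reagent.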
AMA1-RON2 inh: disrupts binding of P. falciparum AMA1 to RON2 | AID 720542 | Potency, µM (doses to about 58.2 µM), for inactives: top-dose activity change, negative = inhibition, hits mostly inhibitors | 360,000 tested, 0.2% active | AlphaScreen AMA1-biotinylated RON2 peptide binding;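 note: potency is the fitted concentration of half-maximal effect; 0% = vehicle wells and -100% = peptide control; nearly all actives have a fitted effect of over 45% in size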
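AMA1 (3D7) with his tag at 25 nM final met compounds first, then biotinylated RON2 peptide at 25 nM; detection used donor plus acceptor beads, 10 µg/mL apiece, read by AlphaScreen after 30 min at room temperature.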
Pf growth 48h: inhibits P. falciparum growth in the first generation, 48 h. Potency, µM (doses to about 28.7 µM), for the others: at the highest dose activity change, negative = inhibition, most hits filed as inhibitors. 310,000 tested, 5.9% active. P. falciparum luciferase growth in erythrocytes, 48 h; note: potency is the fitted concentration of half-maximal effect; % is set by controls: 0 for no effect and ±100 for the full control effect
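A one-generation exposure of luciferase-tagged malaria parasites in RPMI 1640/Albumax erythrocyte culture, 37 C and 5% CO2. Inhibition is inferred from decreased luminescence after adding detection reagent.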
Starred values were filed as active, the others as inactive; ? = inconclusive; / = not tested or not shown; [ ] = another dose, or the depositor's remark. Unless noted, calls come from the whole dose curve; as a rule, active = well fitted curve in the direction sought with a large enough effect; inconclusive = small, poorly fitted or top-dose-only effect, or another doubt; inactive = no such curve, though single readings can be large; an effect the other way counts as inactive or inconclusive.

SMILES | Shiga inhibitor | CHX counter | SARS PLpro yeast | Pf growth 96h | AMA1-RON2 inh | Pf growth 48h
CCN(CC)c1ccc(NC(=O)c2cccc(C)c2)cc1S(=O)(=O)Nc1ccccc1OC | 4 | -2 | -14% | 2.9µM* | -6% | 7.4µM*
O=C(NNC(=O)c1ccc2nc[nH]c2c1)c1ccccc1 | / | / | 6% | 81% | -7% | 71%
O=C(Nc1cccc(Cl)c1N1CCOCC1)c1cc([N+](=O)[O-])ccc1N1CCOCC1 | 18 | 5 | 3% | 0% | -13% | ?
O=C(NCCc1ccccc1)C1CCCN(S(=O)(=O)c2cccc3nonc23)C1 (stereo not drawn) | -15 | 12 | 3% | / | -8% | /
O=C(N/N=C\C=C\c1ccc2c(c1)OCO2)c1ccc(F)cc1 | 46 | 20 | -2% | -5% | 39% | ?
CC(OC(=O)C1CCN(c2ccc(C(F)(F)F)cn2)CC1)C(=O)c1ccccc1 (stereo not drawn) | / | / | / | 10% | -11% | -6%
O=C(O)c1cc(N2C(=O)C3C4C=CC(C4)C3C2=O)ccc1N1CCOCC1 (stereo not drawn) | -4 | 2 | 1% | -9% | 38% | 5%
O=C(O)CCC(=O)c1ccc2c(c1)OCCO2 | 10 | 8 | -8% | ? | 6% | /
CC(=O)N1CCOc2ccc(S(=O)(=O)N3CCC(C(=O)NCc4ccc(F)cc4)CC3)cc21 | 0 | 10 | -2% | ? | -6% | ?
CN(C)CCCN(C(=O)COc1ccccc1)c1nc2cc3c(cc2s1)OCCO3 | 18 | 24* | -2% | ? | -1% | 54%
COc1ccc(CNC(=O)N2CCc3ccccc3C2)cc1 | 58* | 16* | 1% | 34% | -8% | 44%
CC1CCCC(C)N1c1nnc(N)s1 (stereo not drawn) | 10 | 5 | 14% | 54% | 29% | 35%
O=C(NCCCN1CCOCC1)/C(=C/c1cccnc1)NC(=O)c1ccccc1 | 15 | 2 | -3% | ? | -12% | 54%
COCCNC(=O)CC(c1ccccc1)c1ccccc1 | -19 | -6 | -6% | 9.3µM* | 3% | /
CC(C)(C)n1cnc2cc(NC(=O)c3ccco3)ccc21 | 62* | 25* | 2% | 16% | 6% | 125%
CC(C)Oc1ccc(/C(O)=C2/C(=O)C(=O)N(CCN3CCOCC3)C2c2ccccc2)cc1 (stereo not drawn) | 112* | 25* | 1% | / | 0% | -1%
COc1cccc(C(=O)c2c(C)c(CCC#N)n3ccccc23)c1OC | -3 | -3 | 7% | 5% | 4% | -18%
Nc1nc(CSc2nc3ccccc3s2)nc(Nc2ccccc2)n1 | -14 | 21* | 8% | -16% | / | -14%
CSc1ccccc1NC(=O)Nc1cccc(F)c1 | 41* | 22* | -2% | 4% | 1% | 91%
COc1ccc(-c2nc(CCNC(=O)c3cccs3)cs2)cc1 | 35 | -2 | -24% | ? | -10% | -26%
Cc1ccc(NC(NC(=O)OCCn2c([N+](=O)[O-])cnc2C)C(Cl)(Cl)Cl)cc1 (stereo not drawn) | -13 | -1 | -5% | ? | / | 5.2µM*
CCCN1CCc2c(sc(NC(=O)C3CCN(S(=O)(=O)c4cccs4)CC3)c2C(N)=O)C1 | / | / | 1% | ? | -6% | ?
Cc1ccc(C(=O)N2N=C(c3ccccc3O)CC2c2ccccc2)cc1 (stereo not drawn) | -1 | -1 | 1% | ? | -6% | 10µM*
Cc1c(C(=O)NCC2CCCO2)oc2ccc3c(c12)C(=O)CC(C)(C)O3 (stereo not drawn) | 75* | 40* | -7% | -20% | -17% | 0%
COc1ccc(OC)c(S(=O)(=O)N2CCC(C(=O)NCCC3=CCCCC3)CC2)c1 | 25 | -3 | -27% | -19% | 38% | 13µM*
SMILES | Shiga inhibitor | CHX counter | SARS PLpro yeast | Pf growth 96h | AMA1-RON2 inh | Pf growth 48h
CCC(C)(C)n1nnnc1C(C(C)C)N(CCN1CCOCC1)Cc1cc2cccc(C)c2[nH]c1=O (stereo not drawn) | -5 | -6 | 6% | 13µM* | 26% | /
CC(C)N1CCC1(C)C(=O)Nc1cc(-c2ccccc2)nn1C (stereo not drawn) | / | / | / | / | 17% | /
O=C(O)c1cc(-c2ccc3ccccc3c2)nc2ccc(F)cc12 | 30* | 22* | -4% | ? | -1% | ?
CC12CCC(=O)N1C(C(=O)NNC(=O)COc1ccc(Br)cc1)CS2 (stereo not drawn) | / | / | 4% | 35% | 96% | -14%
COc1ccc(CCNC(=O)NC23CC4CC(CC(C4)C2)C3)cc1OC | -5 | 7 | -7% | 3% | -1% | ?
Cn1c2cc(Br)sc2c2cnn(Cc3ccc(F)cc3)c(=O)c21 | / | / | -1% | 14% | / | ?
CCOC(=O)c1c(C)nc2c(C)cccn12 | 24 | 5 | -9% | / | 2% | 0%
COc1ccc(C(C(=O)NC(C)(C)C)n2c(=O)c(-c3ccccc3)nc3ccccc32)cc1 (stereo not drawn) | / | / | / | / | -8% | /
CCN1C(=O)/C(=C/N(C)c2ccccc2)OC1=S | 67* | 25* | -4% | -6% | 4% | 46%
COc1cc(N)c(Cl)cc1C(=O)OCC(=O)c1cccs1 | 54* | 19 | -1% | -4% | -2% | 14%
O=C(COC(=O)/C=C/c1ccc(OC(F)F)cc1)NC1CCCCCC1 | / | / | 18% | / | -14% | /
Cc1c(O)nc2sc3ccccc3n2c1=O | 6 | -2 | 0% | 29% | / | 15%
COc1ccc(/C=N/O)cc1COc1ccc(NC(C)=O)cc1 | 9 | -1 | 10% | 7.4µM* | -1% | 7%
C/C(=N\NC(=O)C1CC1c1ccccc1)c1cccc([N+](=O)[O-])c1 (stereo not drawn) | 5 | -3 | 4% | 8.3µM* | 5% | -3%
COc1cccc(C(C(=O)NC2CCCC2)N(C(=O)c2ccco2)c2ccc(-n3cnnn3)c(C)c2)c1OC (stereo not drawn) | -9 | -3 | 0% | 34% | -4% | 9.3µM*
Cc1ccc(C(=O)N2CC3(C(C)C)CN(C(=O)c4ccc(C)cc4)CC(C(C)C)(C2)C3=O)cc1 | -5 | -3 | 2% | 9.3µM* | 0% | /
CC[n+]1ccccc1/C=C1\Sc2ccc(C)cc2N1C | 44 | -2 | -3% | 26% | 0% | 1µM*
O=C(NCc1cc(C(F)(F)F)cc(C(F)(F)F)c1)c1cc(-c2cc(F)ccc2OCC2CCCO2)n[nH]1 (stereo not drawn) | / | / | / | / | -4% | /
